Bioassay records deposited in PubChem by National Center for Advancing Translational Sciences (NCATS).
This is a sample that favours compounds with a hit; in the whole collection about 4.7% have one here.
D1 agonist = Allosteric Agonists of the Human D1 Dopamine Receptor: qHTS | D(1A) dopamine receptor (Homo sapiens), P21728 | activation, % at 2 µM | 1% of 360,000 active | HEK293 T-REx D1 cells, calcium flux, agonist mode
Target sequence (P21728 whole entry, looked up): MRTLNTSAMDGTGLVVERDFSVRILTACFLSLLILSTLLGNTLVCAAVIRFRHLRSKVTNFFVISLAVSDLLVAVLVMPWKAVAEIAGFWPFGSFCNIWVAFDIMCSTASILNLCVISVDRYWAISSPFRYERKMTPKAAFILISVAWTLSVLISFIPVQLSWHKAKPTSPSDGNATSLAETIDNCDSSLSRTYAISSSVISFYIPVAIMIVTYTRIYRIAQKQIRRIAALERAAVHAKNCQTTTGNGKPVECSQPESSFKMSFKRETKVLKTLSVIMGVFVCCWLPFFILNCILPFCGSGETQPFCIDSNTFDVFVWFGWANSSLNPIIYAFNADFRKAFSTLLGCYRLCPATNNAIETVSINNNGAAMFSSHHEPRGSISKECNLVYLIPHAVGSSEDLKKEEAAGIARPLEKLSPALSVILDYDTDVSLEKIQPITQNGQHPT
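Tetracycline-induced HEK293 TREx D1 cells, force-coupled to calcium signalling, were dye-loaded with a no-wash calcium kit. Compound was pin-added after a 10 s baseline. Fluorescence was read kinetically at 1 cycle/s for 180 s, with calcium rises flagged as agonism.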
D1 antagonist = Antagonist of Human D 1 Dopamine Receptor: qHTS; activity change, negative = inhibition, % at 10 µM; D(1A) dopamine receptor (Homo sapiens), P21728; 3.2% of 360,000 active; HEK293 TREx D1 cells, calcium flux, dopamine EC80; stronger effect = lower value; in the data active = activity change below about -30%
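Tetracycline-induced HEK293 Trex D1 cells, force-coupled to calcium, dye-loaded; compounds added and read 180 s, then EC80 dopamine added and calcium flux tracked kinetically another 180 s.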
TRHR agonist = qHTS for Small Molecule Agonists and Allosteric Enhancers of Human TRH Receptor: Primary Screen for Agonists; Thyrotropin-releasing hormone receptor (Homo sapiens), P34981; TRHR cells, calcium flux fluo-8, FDSS agonist mode; activation, % at 2 µM; 0.18% of 360,000 active
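Read-out: compound-evoked intracellular calcium rise in TRHR cells, fluo-8 dye, kinetic FDSS fluorescence at 1 s/cycle following a 10-cycle baseline. Cells cultured overnight before dye loading (30 min–1.5 h, RT).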
D1 PAM = Potentiators of Human D1 Dopamine Receptor: qHTS. D(1A) dopamine receptor (Homo sapiens), P21728. HEK293 TREx D1 cells, calcium flux, dopamine EC20 potentiation. potentiation, % at 10 µM. 0.036% of 360,000 active; in the data active = potentiation above about 30%
TRHR PAM = qHTS for Small Molecule Agonists and Allosteric Enhancers of Human TRH Receptor: Primary Screen for Enhancers; Thyrotropin-releasing hormone receptor (Homo sapiens), P34981; TRHR cells, fluo-8 calcium fluorescence, EC20 TRH enhancement; enhancement, % at 2 µM; 0.66% of 360,000 active; AID 493056, 2011; in the data active = enhancement above about 30%
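Enhancer read-out: after compound pinning and an initial kinetic agonist-mode read, an EC20 of TRH (10 nM final) was injected and fluo-8 calcium signal (Ex 480/Em 530) followed at 1 s/cycle for 100 cycles in TRHR-expressing cells.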
A number is an active result; - = inactive; . = not tested or not shown; ! = repeats disagree. Cut-off read from the data, not from the text of the source, unless noted: active = activation above about 30%; inactive = the rest.

SMILES	D1 agonist	D1 antagonist	TRHR agonist	D1 PAM	TRHR PAM
NC1=NC(=Nc2ccc(Br)cc2)c2ccccc21	-	-33	-	-	-
CCc1nn(-c2ccccc2)c2nc(-c3ccc(O)cc3)c3cc(OC)c(OC)cc3c12	-	-	-	-	-
COc1ccccc1NC(=O)N1CCN(c2cc(-c3ccccc3)nc3ncnn23)CC1	-	-54	-	-	-
Cc1ccc2[nH]c(=O)c3cc(C(=O)N(C)c4ccc(Br)cc4)sc3c2c1	-	-	-	-	-
COc1ccc(CC(=O)N2CCc3cc(OC)c(OC)cc3C2COc2cc(C)cc(C)c2)cc1OC (stereo not drawn)	-	-	-	-	-
CCCCn1c(N)c(N(CC)C(=O)C2CCCC2)c(=O)[nH]c1=O	-	-	-	-	36.5
Fc1ccc(-c2cc(C(F)(F)F)nc(NCC3CCCO3)n2)cc1 (stereo not drawn)	32	-	-	-	-
Cc1ccc(CNc2ccc(-c3nc(C(C)C)no3)cc2[N+](=O)[O-])cc1	-	-	-	-	-
COc1cc(NC(=O)c2cc(-c3ccccc3O)no2)cc(OC)c1OC	-	-	-	-	-
CCCCCC(C(=O)O)C(C)CC(=O)NC1CCCCC1 (stereo not drawn)	-	-	-	-	38
Cc1ccc(CSc2nc3cccnc3n2Cc2nc(-c3ccccc3F)oc2C)cc1	-	-	-	-	-
CC(=O)C1=C(C)N(Cc2ccccc2)C(=O)N[C@H]1CCc1ccccc1	-	-30.7	-	-	-
Oc1ccc(CNc2cccc(F)c2F)c2cccnc12	-	-	-	-	-
CCCNC(=O)c1ccc(-n2c(-c3ccccc3)cc3c2CCCCC3)cc1	-	-	-	-	-
COc1cccc(CC(=O)OCC(=O)NC(Cc2ccccc2)C(C)=O)c1 (stereo not drawn)	-	-	-	-	-
O=C(Nc1ccc(C(=O)NCC2CCN(Cc3ccccc3F)CC2)cc1)C1=CSCCO1	-	-	-	-	-
Fc1ccc(Nc2c(-c3ccco3)nc3ccccn23)cc1	-	-	-	-	31!
S=C(NC1CCCCC1)N1CCN(c2ncccn2)CC1	-	-	-	-	-
Cc1cccc(C(=O)NC(=S)NNC(=O)COc2c(C)cccc2C)c1	137	-	-	-	-
Cc1cc(C)cc(OCCSc2nc3ccc(NC(=O)COc4ccccc4)cc3s2)c1	-	-	-	-	-
O=C(CCCN1C(=O)c2cccnc2Oc2ccc(Cl)cc21)NCc1ccccc1F	-	-	-	-	-
Cc1ccccc1NC(=O)CSc1nc2c(oc3ccccc32)c(=O)n1Cc1ccco1	-	-	-	-	-
Cc1cccc(N2CCn3c2nc2c3c(=O)n(C/C=C/c3ccccc3)c(=O)n2C)c1	-	-	-	-	-
Cc1ccc(C)c(S(=O)(=O)c2cnc(SCC(=O)Nc3ccc(F)cc3F)[nH]c2=O)c1	-	-	-	-	-
CC(CNC(=O)c1cc(-c2ccccc2)n[nH]1)c1ccccc1 (stereo not drawn)	-	-51	-	-	-
SMILES	D1 agonist	D1 antagonist	TRHR agonist	D1 PAM	TRHR PAM
O=[N+]([O-])c1ccc(CN2CCSCC2)cc1	-	-33	-	-	-
COc1ccc(-c2nc(C(=O)O)cs2)cc1OC	-	-36	-	-	-
CC(=O)c1ccc(NC(=O)CCCc2nc(-c3cccc(C)c3)no2)cc1	-	-	-	-	-
CCCc1ncc(CN2CCCC(C(=O)Nc3ccc(-c4cccc(OC)c4)cc3)C2)cn1 (stereo not drawn)	-	-	-	-	-
CCC(=O)N1c2ccc(S(=O)(=O)NCCc3ccc(C)cc3)cc2CC1C (stereo not drawn)	-	-	-	-	-
COc1ccc(Nc2nc(-c3sc(N)nc3C)cs2)cc1	-	-	-	-	-
CC1CCCCN1S(=O)(=O)c1ccc(C(=O)N(CCCN(C)C)c2nc3ccc(Br)cc3s2)cc1 (stereo not drawn)	-	-31.6	-	-	-
CCOc1cccc(C(=O)N(Cc2ccc(C)o2)C2CCS(=O)(=O)C2)c1 (stereo not drawn)	-	-	-	-	-
COc1ccc(NC(=O)Cn2c(=O)n(CCc3ccccc3)c(=O)c3sc4ccccc4c32)cc1	-	-	-	-	-
COc1ccccc1NC(=O)C1=C(C)Nc2nnnn2C1c1ccc(C(F)(F)F)cc1 (stereo not drawn)	-	-	-	-	-
COc1ccc(CCC(=O)OCC(=O)NCc2ccc3c(c2)OCO3)cc1	-	-	-	.	-
COC(=O)CCC(=O)Nc1cccc(C(=O)Nc2cccc(Cl)c2)c1	31	-	-	-	-
CCN(C(=O)COc1ccc(F)cc1Br)c1c(N)n(Cc2ccccc2)c(=O)[nH]c1=O	-	-40.5	-	-	-
CCOc1ccc2nc(SCC(=O)c3ccccc3)sc2c1	-	-43	-	-	-
CSC1=NCCN1C(=O)Cc1ccc(F)cc1	-	-	-	.	-
COc1ccc(S(=O)(=O)NC(C)C(=O)Nc2cccc(C(C)=O)c2)cc1 (stereo not drawn)	-	-43	-	-	-
O=C(O)c1ccccc1N/N=C/C1=C(N2CCOCC2)C(=C\c2ccccc2)/CC1	-	-30	-	-	-
CC1CCCC(NC(=O)COC(=O)COc2ccc(Cl)cc2)C1C (stereo not drawn)	-	-	-	-	-
COc1ccc(-c2cn3nc(N4CCCC(C(=O)Nc5ccc(C)c(C)c5)C4)sc3n2)cc1 (stereo not drawn)	-	-	-	-	-
CCOC(=O)Nc1ccccc1C(=O)Nc1cc(C)cc(C)c1	-	-	-	-	-
O=C(Nc1ccc(Cl)cc1)NC1CCCCC1Cc1ccco1 (stereo not drawn)	-	-34	-	-	-
COc1ccc(C2c3cc(OC)c(OC)cc3CC(=O)N2c2ccc(C)cc2)cc1 (stereo not drawn)	-	-	-	-	-
CCOC(=O)c1c(C)[nH]c(C(=O)CN(C)CC(=O)Nc2ccccc2Cl)c1C	-	-41.0	-	-	-
CCOCCCNC(=O)C1CCN(Cc2cccc(OCc3ccccc3)c2)CC1	-	-31	-	-	-
N#C/C(=C(/O)CN1C(=O)c2ccccc2C1=O)c1nc2ccccc2[nH]1	-	-	-	-	-
Cc1ncc(CN2CCC(C(=O)Nc3ccc(Oc4cccnc4)cc3)CC2)cn1	-	-	-	-	-
COc1ccc(Cl)cc1NC(=O)Nc1cn(C)nc1C	-	-61.2	-	-	-
Cc1cccc2sc(N(Cc3cccnc3)C(=O)c3cccs3)nc12	-	.	-	-	-
CCOC(=O)N1CCC(Nc2c(NCCCN(CC)Cc3ccccc3)c(=O)c2=O)CC1	-	-	-	.	-
